The whole screen tested about 5,500 compounds, of which about 2,000 (36%) were called active. Roughly 18% stayed inconclusive and do not appear here. Cut-off read from the data, not from the text of the source: active = normalized growth mostly below about 0.91 (no sharp cut-off); inconclusive = no clear call, values can overlap the other calls; inactive = mostly above about 0.92. The list shows a part of the results.
Experiment: chemical genetic growth profiling, strain panel (AID 1159580);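 note: tested at 20 µM; growth read once vehicle control cultures reached saturation at 30 °C; 1 = growth at the plate median or of vehicle wells; lower values mean less growth of the strain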
Settings: S. cerevisiae deletion strains, growth OD

Measured: normalized growth

CC(=O)c1ccc2c(c1)N(CCCN(C)C)c1ccccc1S2
inactive: locus YAL021C, strain ccr4, hits give low values 0.962 | locus YAL026C, strain drs2, hits give low values 0.981 | locus YAL030W, strain snc1, hits give low values 1 | locus YBL061C, strain skt5, hits give low values 0.992 | locus YBR009C, strain hhf1, hits give low values 1 | locus YBR023C, strain chs3, hits give low values 1.01 | locus YBR171W, strain sec66, hits give low values 0.988 | locus YBR231C, strain swc5, hits give low values 0.994 | locus YBR279W, strain paf1, hits give low values 0.988 | locus YCL011C, strain gbp2, hits give low values 0.976 | locus YCL016C, strain dcc1, hits give low values 0.995 | locus YCL061C, strain MRC1, hits give low values 0.983 | locus YCL069W, strain vba3, hits give low values 0.988 | locus YCR088W, strain abp1, hits give low values 0.978 | locus YDL005C, strain med2, hits give low values 0.989 | locus YDL040C, strain nat1, hits give low values 0.99 | locus YDR001C, strain nth1, hits give low values 0.983 | locus YDR069C, strain doa4, hits give low values 0.99 | locus YDR137W, strain rgp1, hits give low values 1.09 | locus YDR159W, strain sac3, hits give low values 1.01 | locus YDR195W, strain ref2 1 | locus YDR297W, strain sur2, hits give low values 0.984 | locus YDR334W, strain swr1, hits give low values 0.959 | locus YDR335W, strain msn5, hits give low values 0.968 | locus YDR392W, strain spt3, hits give low values 0.994 | locus YEL003W, strain gim4, hits give low values 0.986 | locus YEL037C, strain rad23, hits give low values 0.939 | locus YEL061C, strain CIN8 (second series), hits give low values 0.984 | locus YER015W, strain faa2, hits give low values 0.98 | locus YER016W, strain bim1, hits give low values 0.989 | locus YER111C, strain swi4, hits give low values 0.994 | locus YER155C, strain BEM2 (second series), hits give low values 0.995 | locus YFR010W, strain ubp6, hits give low values 0.974 | locus YGL167C, strain pmr1, hits give low values 0.987 | locus YGL173C, strain kem1, hits give low values 0.973 | locus YGL227W, strain vid30, hits give low values 0.991 | locus YGL240W, strain doc1, hits give low values 1 | locus YGL253W, strain hxk2, hits give low values 0.993 | locus YHR013C, strain ard1, hits give low values 0.947 | locus YHR027C, strain rpn1, hits give low values 0.986 | locus YHR030C, strain SLT2, hits give low values 0.966 | locus YHR079C, strain IRE1, hits give low values 0.963 | locus YHR142W, strain chs7, hits give low values 0.943 | locus YJL092W, strain hpr5, hits give low values 0.934 | locus YJL095W, strain BCK1 (second series), hits give low values 1 | locus YJL095W, strain BCK1, hits give low values 1 | locus YJL115W, strain asf1, hits give low values 0.974 | locus YJL129C, strain trk1, hits give low values 0.981 | locus YJL154C, strain vps35, hits give low values 0.987 | locus YJL164C, strain tpk1, hits give low values 0.99 | locus YJL166W, strain qcr8, hits give low values 0.997 | locus YJL187C, strain SWE1, hits give low values 0.998 | locus YJR066W, strain TOR1, hits give low values 0.923 | locus YKL160W, strain elf1, hits give low values 0.976 | locus YKR026C, strain gcn3, hits give low values 0.979 | locus YKR091W, strain srl3, hits give low values 0.992 | locus YLL001W, strain dnm1, hits give low values 0.973 | locus YLL026W, hits give low values 0.996 | locus YLL041C, strain sdh2, hits give low values 0.98 | locus YLR027C, strain aat2, hits give low values 0.995 | locus YLR113W, strain HOG1, hits give low values 0.995 | locus YLR221C, strain rsa3, hits give low values 0.979 | locus YLR258W, strain gsy2, hits give low values 0.995 | locus YLR262C, strain YPT6 (second series), hits give low values 1.06 | locus YLR320W, strain mms22, hits give low values 1.01 | locus YLR342W, strain FKS1, hits give low values 0.99 | locus YLR357W, strain rsc2, hits give low values 1.01 | locus YLR370C, strain arc18, hits give low values 0.984 | locus YLR384C, strain iki3, hits give low values 0.987 | locus YML120C, strain ndi1, hits give low values 0.969 | locus YMR058W, strain fet3, hits give low values 0.967 | locus YMR125W, strain sto1, hits give low values 1.02 | locus YMR129W, hits give low values 0.991 | locus YMR205C, strain PFK2, hits give low values 1.02 | locus YMR231W, strain pep5, hits give low values 0.996 | locus YNL071W, strain lat1, hits give low values 0.995 | locus YNL183C, strain NPR1, hits give low values 0.947 | locus YNL209W, strain ssb2, hits give low values 0.99 | locus YNL248C, strain rpa49, hits give low values 0.956 | locus YNL322C, strain KRE1 (second series), hits give low values 0.987 | locus YNR049C, strain mso1, hits give low values 0.989 | locus YOR001W, strain rrp6, hits give low values 0.975 | locus YOR070C, strain gyp1, hits give low values 0.992 | locus YOR080W, strain dia2, hits give low values 0.983 | locus YOR083W, strain WHI5, hits give low values 0.971 | locus YOR106W, strain vam3, hits give low values 0.972 | locus YOR231W, strain MKK1, hits give low values 0.972 | locus YOR265W, strain rbl2, hits give low values 0.995 | locus YOR270C, strain vph1, hits give low values 0.958 | locus YOR290C, strain snf2, hits give low values 1.02 | locus YPL051W, strain arl3, hits give low values 0.994 | locus YPL078C, strain atp4, hits give low values 1 | locus YPL106C, strain sse1, hits give low values 0.973 | locus YPL240C, strain hsp82, hits give low values 0.997 | locus YPL256C, strain CLN2, hits give low values 0.954
